29 molecules from PubChem BioAssay can be followed below.

This assay deals with Torsin-1A (Homo sapiens) (UniProt O14656). Put plainly: TOR1A wild-type binding on microarray – cell lysate, small-molecule microarray, lysate, 635/667 nm, primary screen (AID 1149). As to conditions: COS7 hTOR1A-WT lysate, 635 nm fluorescence, higher = more signal.
Sequence of Torsin-1A (Homo sapiens) (O14656 whole entry, looked up): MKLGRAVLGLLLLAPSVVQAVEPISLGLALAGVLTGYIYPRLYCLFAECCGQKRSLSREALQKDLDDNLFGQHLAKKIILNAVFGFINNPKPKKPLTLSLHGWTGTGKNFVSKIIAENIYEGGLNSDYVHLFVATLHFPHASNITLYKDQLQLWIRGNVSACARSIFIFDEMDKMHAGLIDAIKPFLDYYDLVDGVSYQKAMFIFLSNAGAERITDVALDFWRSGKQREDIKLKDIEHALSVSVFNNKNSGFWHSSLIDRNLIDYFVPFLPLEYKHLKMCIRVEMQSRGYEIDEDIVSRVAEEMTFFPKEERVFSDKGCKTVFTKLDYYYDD
For `COc1ccc([Si](C)(C)[C@@H]2[C@@H](CCO)O[C@]3(C(=O)N(Cc4ccc(NC(C)=O)cc4)c4ccccc43)[C@H]2C)cc1`, the composite z-score turned out to be 0.412.
The result for `CCCCC(=C=CC[C@H](O)c1ccccc1OCCO)C[C@H](O)COCc1ccccc1` reads 1.08; that for `COC(=O)[C@H]1COC(c2ccc(OCCCO)cc2)=N1`, 0.337; that for `CC(C)C[C@@H]1NC(=O)[C@H]2C[C@@H](C(=O)NCCCCCCN(C)C)[C@@H](c3cccc(OCCO)c3)N2C1=O`, 1.22.
As for `O=C1O[C@@H](c2ccccc2)[C@@H](c2ccccc2)N2[C@@H](c3ccccc3OCCO)[C@]3(C(=O)Nc4ccc(C#CCCO)cc43)[C@@H](C(=O)O)[C@H]12`, the composite z-score is 0.536.
`CC(C)NC(=O)[C@@]1(C)c2ccccc2C(=O)N(Cc2cc(F)cc(C(F)(F)F)c2)[C@H]1c1ccc(CO)cc1` yielded a composite z-score of 0.411.
The result for `O=C1O[C@@H](c2ccccc2)[C@@H](c2ccccc2)N2[C@@H](c3ccc(OCCO)cc3)[C@]3(C(=O)Nc4ccccc43)[C@@H](C(=O)N3CCN(c4ncccn4)CC3)[C@H]12` reads 0.403; that for `CCc1cc2c(nc1CC)CCN(CCC(C)=NOC[C@@H](O)[C@H]1O[C@@H]3OC(C)(C)O[C@@H]3[C@H]1O)C2`, 0.3; that for `C=CC[C@@H]1C=C[C@H](ON=C(C)CCN2CCc3nc(CC)c(CC)cc3C2)[C@@H](CO)O1`, 0.97.
The result for `CN(C)CCCNC(=O)[C@@H]1c2ccccc2C(=O)N(Cc2cc(F)cc(C(F)(F)F)c2)[C@H]1c1ccc(CO)cc1` reads 0.65; that for `O=C1[C@H]2[C@H]3[C@H](O)[C@H](O)CC(=NOC[C@@H](O)COCc4ccco4)[C@H]3CC[C@H]2C(=O)N1c1cccc(Oc2ccccc2)c1`, 0.626.
The result for `CS(=O)(=O)CCOC(=O)C1=CC(CCCO)=CC(c2cccs2)N(Cc2cccc(OC(F)(F)F)c2)C=C1C(=O)OCCS(C)(=O)=O` (centres undefined) reads 0.972; that for `CC(CCC(=O)OC[C@H]1O[C@H](C#Cc2ccccc2)C=C[C@@H]1Oc1ccc(C)cc1)=NO[C@@H](C)c1cn([C@H](CO)Cc2ccccc2)nn1`, -0.323.
For `COc1ccc(O[C@H]2C=C[C@@H](c3ccccc3)O[C@@H]2COC(=O)CCC(C)=NO[C@@H](C)c2cc(-c3c(C)cc(C)cc3C)no2)cc1`, the composite z-score was -1.29.
The result for `CC(C)[C@@H](OCc1ccccc1)[C@H](C)C=NO[C@H](C)c1cn([C@H](CO)Cc2ccccc2)nn1` reads 0.353; that for `COc1cccc([C@H]2Oc3ccc(OC)cc3C(=NOC(C)CN3CCCc4nc(C)c(C)cc43)[C@@H]2O)c1` (some centres undefined), 0.433; that for `O=C1C[C@@H](O)[C@@H](O)[C@@H]2[C@@H]3C(=O)N(C4CCCCC4)C(=O)[C@@H]3CC[C@H]12`, 0.296.
`COc1ccc([Si](C)(C)[C@H]2[C@H](CC(=O)N3CCC[C@H]3CO)O[C@@]3(C(=O)N(Cc4cccc(N5C(=O)COc6ccccc65)c4)c4ccccc43)[C@@H]2C)cc1` showed a composite z-score of 0.419.
For `CC(C)NC(=O)[C@@]1(c2ccc([N+](=O)[O-])cc2)CC(=O)N(CC23CC4CC(CC(C4)C2)C3)[C@@H]1c1ccc(CO)cc1I`, the composite z-score was determined as 0.484.
Turning to `C=CCOC(=O)[C@H]1[C@@H]2C(=O)O[C@@H](c3ccccc3)[C@@H](c3ccccc3)N2[C@@H](c2ccc(OCCOC(=O)[C@H]3C[C@H]4C(=O)N5CCC[C@H]5C(=O)N4[C@H]3c3cccc(OCCO)c3)cc2)[C@]12C(=O)Nc1ccc(I)cc12`, the composite z-score turned out to be 1.95.
Consider `CC(C)CN1CCc2nc(-c3ccccc3)c3c(c2CC1)CO[C@@H](C)C3`, for which the composite z-score is 0.531.
Molecule `CC(C)OC(=O)C=C1C[C@@H](c2ccc(C#N)cc2)O[C@@H](c2ccc(C#N)cc2)O1` gave a composite z-score of 1.99.
With `C=CC[C@@H]1C=C[C@H](ON=C[C@@H](OC)[C@H](C)C=CCC(=O)OC)[C@@H](CO)O1`, the composite z-score turned out to be 0.434.
In the case of `CN1C(=O)C2C(C1=O)C1C=C(CCCO)C2C(c2ccc(CN3CCCC3)cc2)N1C` (centres undefined), the composite z-score turned out to be 0.33.
Next, `COCC(=C=CC[C@@H](O)c1ccccc1OCCO)CCO`: 0.635; `COCCOC(=O)N1C(=O)[C@@]2(c3cc(C#CCNC(N)=O)ccc31)[C@H](c1ccc(O)cc1)N1[C@H](c3ccccc3)[C@H](c3ccccc3)OC(=O)[C@H]1[C@@H]2C(=O)N1CCCCCCC1`: 0.4.
`C=C(/C(=C/C[C@H](OC(=O)c1ccncc1)c1ccc(OCCO)cc1)c1cnc2ccccc2c1)C(C)C` had a composite z-score of 1.12.
The result for `Cc1cc2c(c(=O)o1)[C@H](O)[C@H]1O[C@H]1C2=O` reads 0.284; that for `COC(=O)[C@@H]1CC[C@H](C)[C@@H](c2ccc(C)cc2)N1C(=O)c1ccc(C=NOC[C@@H](O)COCc2ccco2)cc1`, -1.72.
